Source: PubChem BioAssay (National Center for Advancing Translational Sciences (NCATS))
Sampled rows, rich in hits. Any-hit rate of the full collection: about 11%.
HTT aggregate: qHTS Multiplex Assay to Identify Dual Action Probes in a Cell Model of Huntington: Aggregate Formation (GFP) | PC12 HttQ103-GFP aggregates, Acumen cytometry, 40 h | Potency, µM (top dose mostly 46.1 µM), hits mostly inhibitors | hit rate 1.1% among 220,000; also: nearly all actives have a fitted effect of over 60% in size
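Aggregates are detected as GFP objects 1–25 µm with signal 6 STDEV over background in lysates of induced PC12 cells. These carry Huntingtin exon 1 with 103 glutamines fused to GFP under an ecdysone promoter; compounds titrated.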
HTT cytoprotect: qHTS Multiplex Assay to Identify Dual Action Probes in a Cell Model of Huntington: Cytoprotection (ATP). PC12 HTT-Q103 induced, cytoprotection, ATP luminescence, 40 h. Potency, µM (highest dose often 56.4 µM), actives largely listed as activators. hit rate 0.14% among 230,000. AID 1471, 2008; also: nearly all actives have a fitted effect of over 45% in size
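ATP quantification (ATPlite) reports survival of PC12 cells in which tebufenozide, 100 nM final, switches on Htt exon 1 with 103 glutamines linked to GFP; compounds are titrated.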
CBFb-RUNX1 inh: qHTS Assay for Compounds Blocking the Interaction Between CBF-beta and RUNX1 for the Treatment of Acute Myeloid Leukemia | Runt-related transcription factor 1 (Homo sapiens) + Core-binding factor subunit beta … | AlphaScreen CBFb-His/RUNX1-biotin binding, biochemical | Potency, µM (top dose mostly 59.8 µM), usual class: inhibitors | 230,000 tested, under 10 active
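Read-out: AlphaScreen. Format: His-CBF-beta with biotinylated RUNX1 (30 nM each) preincubated 20 min, compound 15 min, Ni-chelate plus streptavidin beads 90 min; room temperature throughout.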
HPGD block: qHTS Assay for Inhibitors of HPGD (15-Hydroxyprostaglandin Dehydrogenase); 15-hydroxyprostaglandin dehydrogenase [NAD(+)] (Homo sapiens), P15428; purified HPGD, NADH fluorescence kinetic, PGE2 substrate; Potency, µM, most hits filed as inhibitors; hit rate 4.3% among 150,000; AID 894, 2007; active = well fitted inhibition curve with a large enough effect, not every such curve was filed as active; inconclusive = small, poorly fitted or top-dose-only effect, or another doubt; inactive = no such curve, though single readings can be large or run the other way
Target sequence (P15428 whole entry, looked up): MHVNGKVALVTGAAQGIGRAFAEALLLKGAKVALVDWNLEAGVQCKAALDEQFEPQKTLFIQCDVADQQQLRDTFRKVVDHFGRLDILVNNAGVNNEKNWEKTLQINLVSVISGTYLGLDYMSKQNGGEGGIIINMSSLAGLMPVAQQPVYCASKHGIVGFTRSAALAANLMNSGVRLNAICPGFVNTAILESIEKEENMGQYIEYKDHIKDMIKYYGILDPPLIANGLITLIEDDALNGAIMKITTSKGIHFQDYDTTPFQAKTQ
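NADH formation kinetics: reaction with 30 uM PGE2 and 1 mM NAD+ (final), 20 nM enzyme, Tris-HCl pH 8 with Tween 20, after 15 min compound preincubation at room temperature. Fluorescence change, last versus first of five reads.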
PNC inhibitor: High Content Assay for Compounds that inhibit the Assembly of the Perinucleolar Compartment; PC3M PTB-GFP, PNC prevalence imaging, 16 h; stronger effect = lower value; activity change (PNC), negative = inhibition, % at 10 µM; hit rate 3.1% among 140,000;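 active = readout at or below -70, meaning at least 70% loss of cells showing the perinucleolar compartment, a nuclear body marking cancer cells; inconclusive = readout between -30 and a set limit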
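Read-out is percentage of cells bearing a perinucleolar compartment, from automated 20x imaging of fixed, Hoechst-stained PC3M PTB-GFP cells. Cells were seeded 4 h, then exposed 16 h to compound (23 nl of library stock) in duplicate plates.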
ALDH1A1 inh: qHTS Assay for Inhibitors of Aldehyde Dehydrogenase 1 (ALDH1A1); Aldehyde dehydrogenase 1A1 (Homo sapiens), P00352; Purified ALDH1A1, NADH fluorescence, propionaldehyde substrate; Potency, µM (highest dose often 75.3 µM), most hits filed as inhibitors; hit rate 7.3% among 220,000; AID 1030, 2008; active = well fitted inhibition curve with a large enough effect, not every such curve was filed as active; inconclusive = small, poorly fitted or top-dose-only effect, or another doubt; inactive = no such curve, though single readings can be large or run the other way
Numbers stand for hits; . = inactive; ? = inconclusive; / = no result given; ! = not active in a repeat; [ ] = dose if it differs, or a comment. Unless noted, calls follow the shape of the dose curve; as a rule, active = well fitted curve in the direction sought with a large enough effect; inconclusive = small, poorly fitted or top-dose-only effect, or another doubt; inactive = no such curve, though single readings can be large; an effect the other way counts as inactive or inconclusive.

SMILES	HTT aggregate	HTT cytoprotect	CBFb-RUNX1 inh	HPGD block	PNC inhibitor	ALDH1A1 inh
COc1cccc(Cn2c(=O)c(CCc3ccccc3)nc3cnc(OC)nc32)c1	/	.	/	.	/	.
NC(N)=N[C@H](CCC(=O)O)C(=O)O	/	.[1.9 µM]	/	/	/	/
COc1ccc(C2Nc3ccccc3C(=O)N2NS(=O)(=O)c2ccccc2)cc1OC (configuration not stated)	.	.	.	/	/	?
Cc1ccccc1NC(=O)CC1(c2ccc(N(C)C)cc2)C(=O)c2ccccc2C1=O	.	.	.	.	-90.2	12.6µM
CC(=O)N(C(C)=O)N1C(=O)C2C3c4ccccc4C(c4ccccc43)C2C1=O (configuration not stated)	.[9.22 µM]	.	.	/	/	.
COC(=O)Cn1c(=NC(=O)c2ccc([N+](=O)[O-])s2)sc2cc(Br)ccc21	.	.[10 µM]	.	.	-93.4	8.91µM
Cn1cnnc1Sc1ccc(/C=C(\CCC(=O)O)c2nc3ccccc3s2)cc1[N+](=O)[O-]	.	/	.	/	/	12µM
CCCCNC(=O)Cn1cnc2sc(C(=O)OCC)c(C)c2c1=O	?	.	.	.	.	.
COc1ccccc1/C=N/NC(=O)C(=O)Nc1ccccc1OC(F)(F)C(F)F	.	.[10 µM]	.	.	.	.
COc1ccc2nc(NC(=O)CSc3nc(C)cc(=O)[nH]3)sc2c1	.	.	.	28µM	.	?
O=C1Nc2ccccc2C(O)(C(=O)NCc2ccc3c(c2)OCO3)N1c1ccccc1 (configuration not stated)	.	.	.	.	.	?
Nc1nnc(SCCCC(=O)c2ccc(F)cc2)s1	?	.[10 µM]	.	.	.	?
Cc1nn(Cc2ccc(Cl)cc2Cl)c(C)c1NC(=O)NC12CC3CC(CC(C3)C1)C2	25.1µM	.	.	.	.	?
CC(C)n1c(-c2ccccc2F)n[nH]c1=S	.	.	.	.	.	.
CCOc1cc(C2CC(=O)N3CN(C4CCCCC4)CSC3=C2C#N)ccc1O (configuration not stated)	.	.	.	25µM	?	6.3µM
O=C(COc1cc(Cl)c(Cl)cc1Cl)Nc1ccc([N+](=O)[O-])cc1Cl	.[9.22 µM]	.[10 µM]	.	/	/	.
C=C(CO)[C@H]1Cc2c(ccc3c(=O)c4c(oc23)COc2cc(OC)c(OC)cc2-4)O1	/	.	/	/	/	/
CCCCC[C@H](O)/C=C/[C@H]1C=CC(=O)[C@@H]1C/C=C\CCCC(=O)O	.	.	.	22.4µM!	-96.1	39.8µM!
O=c1oc2ccccc2c(Nc2ccc3ccccc3c2)c1[N+](=O)[O-]	?	.	.	.	?	2.24µM
CCOC(=O)Cc1c(C)nc2c(-c3ccc(OC)cc3)c(C)nn2c1C	.	.	.	.	.	.
O=C(N/N=C/c1c(Nc2cccc(C(F)(F)F)c2)nc2ccccn2c1=O)c1ccccc1	.	.	.	.	.	.
Cc1cc(C)nc(-n2nc(C)cc2NC(=O)CN2CCC(C)CC2)n1	.	.	.	.	.	3.55µM
NC(=O)c1cc(N2C(=O)C=CC2=O)ccc1Cl	?	.	.	7.9µM	.	0.79µM
Cc1ccc(NC2SC(=O)N(Cc3cccc(C(=O)O)c3)C2=O)c(C)c1 (configuration not stated)	.[9.22 µM]	.[10 µM]	.	/	/	/
C=CCn1c(SCn2nnc3ccccc3c2=O)nnc1-c1ccc(Br)cc1	.	.	.	.	-83.7	.
SMILES	HTT aggregate	HTT cytoprotect	CBFb-RUNX1 inh	HPGD block	PNC inhibitor	ALDH1A1 inh
CCc1ccc(Nc2c([N+](=O)[O-])c(=O)oc3ccccc23)cc1	.[9.22 µM]	.[10 µM]	.	/	/	/
CCOc1ccc(C(=O)OCc2nnc(-c3cccs3)o2)cc1OC	.	.	.	25.1µM	?	.
CCCn1c(-c2ccc(F)cc2)nc2c(NCCCCN3CCCC3)nc(C)nc21	/	.	.	?	/	?
Cc1cccc(NC(=S)NC(=O)CCc2ccccc2)c1	.	.	.	.	.	?
C[C@@]12CCC(=O)C[C@@H]1CC(=O)[C@H]1[C@H]3CCC[C@]3(C)C(=O)C[C@@H]12 (tested in a mixture with another compound)	/	?	.	.	/	.
Cc1ccc(CSc2ccc(-c3ccco3)nn2)cc1	.	.[10 µM]	.	.	.	.
CC(=O)OC[C@@]1(O)C[C@@]23CC[C@@H]4c5ccoc5CC[C@@]4(C)[C@@H]2CCC1C3	/	?	.	.	/	.
CCOC(=O)N1CCC(Nc2ncnc3c2cnn3-c2ccc(C)cc2C)CC1	12.6µM	.	.	.	.	?
NS(=O)(=O)c1ccc(NC(=S)NC(=O)c2ccc(Br)o2)cc1	.[9.22 µM]	.[10 µM]	?	/	/	?
COCCn1c(C)cc(C2=NNC(=Nc3ccc(OC)cc3)SC2)c1C	.	.	.	.	?	10µM
O=C(CCSCc1cccc(Cl)c1)NCCc1ccccc1	.	.[10 µM]	.	8.91µM	.	?
C[C@@]12CC[C@@H]3[C@@H](CC[C@H]4C[C@@H](O)CC[C@]43C)[C@H]1CC[C@@H]2c1cc(C(F)(F)F)n[nH]1	/	.[10 µM]	/	.	/	.[13.5 µM]
COC(=O)N1CCC2(CC1)CCN(c1ccccc1)CC2	/	.	/	.	/	.
Cc1ccc(C(=O)c2cc([N+](=O)[O-])ccc2N2CCOCC2)cc1	.	.[10 µM]	.	.	-96	?
O=C(CN1CCSCC1)N/N=C/c1ccccc1F	.	.	.	.	.	?
O=C(NNc1nc2c(F)cc(F)cc2s1)C1COc2ccccc2O1 (configuration not stated)	.	/	.	/	/	.
COC(=O)C/C=C/C(C)C(OC)c1ccccc1Br (configuration not stated)	/	.[10 µM]	.[13.1 µM]	/	/	.[13.5 µM]
N#C[C@@H](Cc1ccc(O)c(O)c1)C(=O)N1CCc2ccccc21	/	.[1.9 µM]	/	/	/	/
O=C(C1CCN(C2CC(=O)N(c3cccc(Cl)c3)C2=O)CC1)N1CCCCCC1 (configuration not stated)	.	.	.	.	.	20µM
O=C(C1CCCN(S(=O)(=O)c2ccc(Br)s2)C1)N1CCCCCC1 (configuration not stated)	?	.	.	.	.	5.6µM
CC(C)C(Nc1ccc(S(=O)(=O)N2CCOCC2)cc1[N+](=O)[O-])C(=O)O (configuration not stated)	.	?	.	/	/	1.3µM
O=C(CCC(=O)c1cccs1)c1cccs1	.	.[10 µM]	.	.	.	28µM
NCC1O[C@@H](OC2C(N)CC(N)C(O)C2O[C@@H]2OC(CO)C(O)C2O)C(N)C(O)C1O (some centres not stated)	/	.	.	.	/	.
